From PubChem
NS1 inh: blocks influenza NS1 protein function; 270,000 tested, 0.4% active; Potency, µM (titrated, usually from 46.1 µM), for inactives: at the highest dose activity, positive = more growth; calls by dose curve; further: potency means the concentration at half of the fitted maximal effect; actives are rising curves; nearly all actives have a fitted effect of over 50% in size
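Read-out: OD600 growth recovery of NS1-expressing budding yeast. Cells grown overnight at 30C in -URA glucose medium, washed, resuspended and diluted 1:100 in 2% galactose assay medium, pH 6.0. Same strain lacking NS1 served as positive control.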
Shiga toxin inh: Shiga toxin inhibition; inhibition, % at 38.7 µM; Vero cells, Shiga toxin protein synthesis inhibition reporter; 290,000 tested, 9.2% active; in the data active means inhibition mostly above about 28%, no sharp cut-off; inactive means mostly below about 43%; further: 0% is about no effect
SARS PLpro yeast: SARS-CoV PLP inhibition in yeast | S. cerevisiae expressing SARS-CoV PLpro, growth rescue | Potency, µM (doses to about 32.9 µM), for the others: at the highest dose activity, positive = growth rescue, hits mostly activators | 330,000 tested, 0.19% active | AID 485353; calls by dose curve; further: potency means the concentration at half of the fitted maximal effect; 0% is about no effect; nearly all actives have a fitted effect of over 55% in size
LmPK inh: blocks Leishmania mexicana pyruvate kinase activity; Q27686; purified LmPK, Kinase-Glo ATP luminescence, 1 h; Potency, µM (highest dose often 57.5 µM), without a hit: at the top dose activity change, negative = inhibition, actives largely listed as inhibitors; 290,000 tested, 0.37% active; further: potency means the concentration at half of the fitted maximal effect; on the % scale 0 is the no-effect control and ±100 the full control effect
Target sequence (Q27686 whole entry, looked up): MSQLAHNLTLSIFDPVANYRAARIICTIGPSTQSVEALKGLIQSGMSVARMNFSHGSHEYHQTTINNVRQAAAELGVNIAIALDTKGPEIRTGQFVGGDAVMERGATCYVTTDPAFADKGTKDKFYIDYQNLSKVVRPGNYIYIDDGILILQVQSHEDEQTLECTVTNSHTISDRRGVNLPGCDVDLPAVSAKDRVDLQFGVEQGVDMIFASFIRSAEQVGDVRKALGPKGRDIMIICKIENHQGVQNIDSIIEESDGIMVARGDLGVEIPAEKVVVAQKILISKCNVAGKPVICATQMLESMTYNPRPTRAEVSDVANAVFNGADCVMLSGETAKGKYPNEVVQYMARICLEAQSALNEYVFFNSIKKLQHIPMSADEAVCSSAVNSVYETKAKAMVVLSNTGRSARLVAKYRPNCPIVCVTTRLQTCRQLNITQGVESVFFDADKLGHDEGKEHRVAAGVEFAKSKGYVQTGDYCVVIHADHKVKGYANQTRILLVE
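0.1 nM LmPK, 0.5 mM PEP, 0.1 mM ADP; 50 mM imidazole pH 7.2, 7 mM MgCl2, 50 mM KCl; 1 h RT. Kinase-Glo luminescence readout, normalized to no-enzyme (full inhibition) and uninhibited wells.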
Tb PYK inh: blocks Trypanosoma brucei pyruvate kinase | 410,000 tested, 0.12% active | TbPYK enzyme, Kinase-Glo Plus ATP luminescence, 45 min | Q57TT1 | Potency, µM (doses to about 76.8 µM), for the others: at the top dose activity, negative = inhibition, usual class: inhibitors | AID 624173; further: potency means the concentration at half of the fitted maximal effect; on the % scale 0 is the no-effect control and ±100 the full control effect; nearly all actives have a fitted effect of over 50% in size
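Activity of T. brucei pyruvate kinase was followed by Kinase-Glo Plus luminescence after the enzyme reacted 45 min at room temperature with 130 uM ADP (final) and substrate. Test compounds were added before ADP at multiple concentrations.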
CHX counter: counter-screen for Shiga toxin inhibitors: cycloheximide protein synthesis inhibition. cell reporter, cycloheximide protein synthesis inhibition counterscreen. max response, %. 300,000 tested, 12% active; in the data active means max response mostly above about 13%, no sharp cut-off; inactive means mostly below about 14%; further: read at 38.3 µM for the half of the compounds with a filed dose; 0% is about no effect
Numbers without * were called inactive; ? = inconclusive; · = no result given; + = active, no number; [ ] = another dose, or the depositor's remark. The full list was thinned out, with hits kept by preference. Unless noted, the call rests on the fitted dose curve; in most records, active means well fitted curve in the direction sought with a large enough effect; inconclusive means small, poorly fitted or top-dose-only effect, or another doubt; inactive means no such curve, though single readings can be large; an effect the other way counts as inactive or inconclusive.

SMILES	NS1 inh	Shiga toxin inh	SARS PLpro yeast	LmPK inh	Tb PYK inh	CHX counter
COc1cc(NC(=O)C2(C)CCN2C(=O)C(C)C)cc(OC)c1OC (centres undefined)	·	·	·	·	-8%	·
COc1ccc(C(=O)NC(=S)NC(C)C)cc1Br	-7%	65*	18%	0%	-5%	23*
CC(C)(C)OC(=O)N1CCC(c2c(C(=O)NCCN3CCCC3)cnn2-c2ccc(Cl)cc2)CC1	·	·	·	·	1%	·
Cc1ccc(Nc2nc(N)nc(CCl)n2)c(C)c1	5%	106*	1%	4%	-3%	78*
COc1cc(OC)cc(C(=O)Nc2sc3c(c2C(N)=O)CCC3)c1	1%	18	8%	-4%	-20%	10
c1ccc(SCc2nc(-c3cccnc3)no2)cc1	-8%	108*	-9%	-13%	-7%	36*
CCOC(=O)c1sc(/N=C/c2ccc(O)cc2O)cc1C	-18%	41*	13%	-12%	-8%	40*
Cc1ccc(C)c(CN2C(=O)c3ccccc3S(=O)(=O)c3ccc(C(=O)NCCC4=CCCCC4)cc32)c1	·	·	·	·	-9%	·
COc1ccc(NC(=O)CSc2nccn2-c2ccccc2)cc1	-173%	39	-7%	2%	0%	22*
Cc1ccc(NC(=O)c2nnn(-c3cccc(C(F)(F)F)c3)c2N)cc1	·	54	2%	-4%	2%	-2
O=C(N/N=C/C(Br)=C/c1ccccc1)c1ccccc1[N+](=O)[O-]	6%	22	-7%	-2%	4%	8.7*
COc1ccc(CCNC(=O)Cn2c(=O)nc(-c3ccccc3)c3cc(Cl)ccc32)cc1OC	·	·	·	·	-17%	·
CCN(c1ccccc1)S(=O)(=O)c1ccc(Cl)c(NC(=O)CSc2nc(N)cc(=O)[nH]2)c1	·	·	·	·	4%	·
N#Cc1cc(-c2ccccc2)oc1/N=C/c1ccccc1O	-6%	18	-13%	-4%	-4%	29*
COc1ccc2cc(C(=O)C3CCCN(C(=O)c4cnn(C(C)C)c4)C3)ccc2c1 (centres undefined)	-3%	-2	4%	1%	?	11
O=C(Nc1ccc(CN2CCCCC2)cc1)c1sc2ccccc2c1Cl	-74%	37	-5%	7%	1%	23*
COc1cc(SC)ccc1C(=O)NCCCOC(C)C	-7%	14	1%	-5%	0%	13*
COc1ccc2cc3cc(C(=O)Nc4cc(OC)c(OC)c(OC)c4)oc3nc2c1	7%	-8	1%	10%	1%	3
Cc1cc(C)cc(NC(=O)CSc2nc3ncccc3[nH]2)c1	·	·	·	·	5%	·
Cc1cc(C(=O)CSc2nnc(-c3cccnc3)n2-c2ccccc2)c(C)n1CC1CCCO1 (centres undefined)	10%	97	9%	-10%	-3%	23*
COc1ccc(O)c(C(=O)CC(=O)c2ccccc2)c1	-168%	88	-22%	-3%	·	43*
CCOc1ccccc1N(C(=O)c1ccco1)C(C(=O)NC1CCCC1)c1cccs1 (centres undefined)	-7%	2	-1%	0%	0%	-2
CCc1ccc(NC(=O)CC2C(=O)N(c3ccc(Cl)cc3)C(=O)N2Cc2ccco2)cc1 (centres undefined)	·	·	·	·	-1%	·
CC(Sc1cccc[n+]1[O-])C(=O)Nc1cccc([N+](=O)[O-])c1 (centres undefined)	·	19	1%	7%	-6%	16*
COc1cc2c(cc1OC)C(COc1ccc(C(C)C)cc1)N(C(=O)c1ccc(S(=O)(=O)N3CCCC3)cc1)CC2 (centres undefined)	·	·	·	·	-1%	·
SMILES	NS1 inh	Shiga toxin inh	SARS PLpro yeast	LmPK inh	Tb PYK inh	CHX counter
CN(C)/C=C/C(=O)c1ccc(Oc2ncccn2)cc1	-3%	39	1%	-2%	2%	5
C=CCn1cccc(C(=O)Nc2ccc(C)c(C)c2)c1=O	-33%	107*	-4%	-6%	2%	45*
COc1cc2c(cc1NC(=O)COC(=O)[C@@H](NS(=O)(=O)c1ccccc1)C(C)C)oc1ccccc12	-16%	56*	1%	2%	0%	11*
CC(=O)NC(CCS(C)(=O)=O)C(=O)Nc1ccc2c(c1)OCCO2 (centres undefined)	-1%	42*	1%	0%	4%	11
O=C(O)Cc1ccc2oc(-c3cccnc3)nc2c1	·	20	1%	-4%	-1%	-3
CN1CCN(C(=S)c2ccc(-c3cccc(Cl)c3Cl)o2)CC1	-9%	+	-24%	2%	-33%	40*
CC(=O)Nc1ccc2nc(-c3ccncc3)[nH]c2c1	-4%	30	2%	4%	-2%	10
C=C(C(=O)c1ccccc1)C(c1ccccc1)C(C)C(=O)c1ccccc1 (centres undefined)	-1%	-5	-3%	1%	-5%	7
CN(Cc1ccccc1)C(=O)COc1ccc(Br)cc1Cl	-30%	38	-12%	13%	-10%	20*
O=C(Cc1ccc(F)cc1)NCCc1csc(-c2ccc(C(F)(F)F)cc2)n1	·	·	·	·	4%	·
Cc1[nH]n2c(=O)cc(-c3ccc(Cl)cc3)nc2c1-c1ccccc1	·	·	·	·	-3%	·
O=C(NCCN1CCOCC1)c1cc(-c2ccc(Cl)cc2Cl)on1	-5%	50*	-11%	-1%	1%	20*
O=C(c1ccc2oc(CCCc3ccccc3)nc2c1)N1CCCC1	-34%	129*	2%	-8%	1%	63*
O=C(COc1cc2oc(=O)c3c(c2cc1Cl)CCC3)NCc1ccccn1	7%	-16	4%	1%	2%	6
CC1(C(=O)NS(=O)(=O)Cc2cccc(Cl)c2)CCN1C(=O)CC1CCCC1 (centres undefined)	·	·	·	·	0%	·
O=C(CCC(=O)Nc1ccccc1)NCCO	5%	-2	5%	1%	3%	-2
CCOc1ccc(NS(=O)(=O)c2ccc3[nH]cc(C(=O)N(C)C4CCCCC4)c(=O)c3c2)cc1	·	·	·	·	3%	·
Cc1cc(C)n(-c2ncccc2[N+](=O)[O-])n1	0%	8	0%	0%	-1%	-2
CC(=O)c1ccc(S(=O)(=O)N2CCC(C(=O)Nc3ncc(C)s3)CC2)cc1	·	·	-5%	·	-2%	·
Fc1cccc(Cl)c1CNc1ccc(N2CCCC2)cc1	5%	22	0%	-15%	?	29*
COC(=O)c1cc(CNC(=O)CCCSc2ccccc2)ccc1OC	1%	21	16%	1%	3%	23*
COC(=O)c1ccc(NC(=O)CSc2ccccc2)cc1	-4%	64*	-1%	-1%	?	31*
O=[N+]([O-])c1ccc(N/N=C/c2cccc(O)c2)cc1	-81%	113*	-11%	5%	1%	53*
COCCCNCCOCCOc1ccc(Cl)cc1C(C)(C)C	-16%	-7	-45%	-7%	19%	-4
